Reference: PubChem BioAssay (NCI)
The panel holds about 83,000 compounds, 20% with a hit somewhere; the sample as a whole holds those more often.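 Testing used 96-well plates and a 48-hour single-concentration exposure. Example: -40 means 40% of the starting cells died.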 Values without a mark were called inactive. Active and inactive are the calls of the source. How the source made its calls: active means growth percent below 10; inactive means the rest.

Tests used:
Test in all cases: NCI-60 one-dose screen, 48 h (100 = growth as untreated, 0 = no growth, -100 = all killed)
Conditions in all cases: 10 µM unless noted
[1] = tested on: NCI-H226 lung
[2] = tested on: NCI-H322M lung
[3] = tested on: HOP-62 NSCLC
[4] = tested on: NCI-H460 lung
[5] = tested on: HOP-92 NSCLC
[6] = tested on: NCI-H522 lung
[7] = tested on: A549/ATCC NSCLC
[8] = tested on: 786-0 renal
[9] = tested on: COLO 205 colon
[10] = tested on: DU-145 prostate

SMILES	growth [1]	growth [2]	growth [3]	growth [4]	growth [5]	growth [6]	growth [7]	growth [8]	growth [9]	growth [10]
N[C@@H](Cc1cn(-c2c3ccccc3nc3ccccc23)nn1)C(=O)O	103%	98.3%	96.6%	111%	108%	105%	102%	105%	109%	105%
N#Cc1c(-c2ccc(Cl)cc2)nc(SCc2ccccc2)nc1N1CCNCC1	89.4%	79.6%	78.9%	-45.6% (active)	21.8%	92.4%	66.7%	64.3%	-8% (active)	63.8%
O=c1[nH]c2ccc(Cl)cc2cc1CSc1ccccc1Nc1nccc(-c2ccc(Cl)cc2)n1	115%	101%	101%	95.3%	87.6%	97.3%	86.4%	93.6%	116%	94.5%
C#Cc1nc(C2=C(C)C(=N\O)/C(=N/O)C2)cs1	101%	99.2%	101%	97%	88.5%	91.8%	95.3%	-90.9% (active)	118%	92.2%
N=C1CC(=O)NN1C(=O)CSc1nc2sc3c(c2c(=O)n1-c1ccc(Cl)cc1)CCCC3	103%	103%	90.3%	101%	80.1%	102%	102%	94.2%	123%	111%
O=C(c1ccc(Cl)cc1)C1[C@H](c2ccc(Cl)cc2)[C@@H](c2ccccc2)NC12C(=O)Nc1ccc(Br)cc12 (stereo not given in full)	38.1%	56.2%	58.6%	8.65% (active)	-1.5% (active)	66%	29.2%	24.6%	55.9%	46.8%
CCCC(=O)NC(c1cccc(N(C)C)c1)c1cc(C)c2cccnc2c1O (stereo not given)	65.4%	44.9%	44%	25.7%	64.2%	75.3%	79.3%	56.6%	88%	66.2%
Cc1ccc2c(n1)C(=O)C(Cl)=C(Nc1cccc(C(C)C)c1)C2=O	35.4%	85%	89.1%	78.8%	110%	23.4%	29.9%	68.4%	112%	22.5%
CN(C)CCCNc1c2ccccc2nc2c1oc1ccc(Cl)cc12	28.5%	24.4%	55.7%	12.6%	34.8%	38%	27.5%	18.6%	14.5%	20.8%
O=C(Nc1nc2ccc(O)cc2s1)c1cccc(C(F)(F)F)c1	84.2%	84.3%	88.6%	56.7%	69%	35.6%	57%	77.1%	107%	65.9%
CCN1C(=S)N(CC)C2C1NN=C1SC(c3ccccc3)=CC(=O)N12 (stereo not given)	101%	110%	100%	117%	103%	94.5%	101%	104%	115%	117%
Cc1nc(-c2cc3ccccc3oc2=O)ccc1C(=O)/C=C/c1ccc(N2CCOCC2)cc1	88.3%	107%	90.8%	89.7%	80%	61.4%	91.6%	75.3%	91.6%	91.1%
COc1ccc(/C=C2\SC(=Nc3cc(C)[nH]n3)NC2=O)cc1	86.8%	91.9%	85.2%	102%	68.5%	97.4%	102%	99.8%	90.8%	101%
COc1ccc(-n2c(SCC(=O)Nc3ccc(-c4nc5ccccc5[nH]4)cc3)nc3ccccc3c2=O)cc1	48.5%	51.9%	89.4%	-55.9% (active)	-33.3% (active)	-32.9% (active)	-24.4% (active)	-95.4% (active)	77.5%	6.71% (active)
CCN(CC)c1ccc(C=O)c(OCc2cn(CC(=O)Nc3ccc(Cl)cc3)nn2)c1	77.5%	94.9%	89.9%	52%	81.4%	80.9%	87.9%	72.9%	111%	81%
Cc1ccc(/C=C/c2nn3c(-c4ccco4)nnc3s2)cc1C	106%	97.1%	100%	104%	93.9%	104%	94%	100%	126%	103%
COc1cc2nc(-c3ccc(Cl)cc3)cc(OCCCNCC3CCCO3)c2cc1OC (stereo not given)	75.8%	66.7%	64.3%	30.2%	35.4%	45.1%	53.2%	43.3%	33.5%	49.2%
N#Cc1ccc(C(=O)CSc2nc(Nc3ccc(S(N)(=O)=O)cc3)c3ccccc3n2)cc1	105%	107%	99.2%	111%	111%	99.8%	108%	105%	117%	107%
N#Cc1nc(-c2ccccc2)oc1N1CCC(CO)C1 (stereo not given)	92.6%	88.4%	107%	103%	129%	97.8%	95.2%	101%	116%	104%
Cc1ccc(C(=O)Nc2cccc(C(F)(F)F)c2)cc1Nc1nc(-c2cnccn2)nc2c1cnn2C	71.6%	73%	46.6%	69.9%	35.3%	73.2%	70.8%	74%	20.4%	96.6%
COc1cc(/C=C/C(=O)c2cc(OC)c(OC)c(OC)c2)ccc1OCc1ccccc1	48.6%	45.5%	40.8%	22.4%	58.4%	49.3%	38.8%	40.1%	93.4%	27.2%
CC(C)(C)Nc1nc2c(OCCc3ccccc3)cccn2c1-c1cccc(F)c1	-7.74% (active)	20.1%	-33.2% (active)	-11% (active)	-27% (active)	-0.543% (active)	12.3%	5.13% (active)	-75% (active)	22.7%
COc1cccc(-c2nn(-c3ccccc3)cc2-c2ccnc(N3CCN(C(=O)Nc4ccc(F)cc4)CC3)c2)c1	66.7%	79.2%	102%	69.5%	63.1%	36.2%	55.9%	68.1%	64.7%	67.5%
COc1ccc(-c2csc(N/N=C/c3c(-c4ccc(S(C)(=O)=O)cc4)nc4ccccn34)n2)cc1	115%	106%	121%	109%	99.9%	104%	105%	82.7%	120%	113%
Nc1nc(N)c2c(n1)NC(c1ccc(F)cc1)CC(c1ccc(Nc3nc(NCCO)nc(Nc4ccc(Cl)cc4)n3)cc1)=N2 (stereo not given)	22.2%	29.1%	68.1%	-54.5% (active)	-65.5% (active)	-18.4% (active)	57%	-71.1% (active)	28.4%	12.2%
CCOc1ccc2nc(NC(=O)c3ccc(C(F)(F)F)cc3)sc2c1	107%	107%	118%	101%	139%	94.4%	101%	99.6%	117%	105%
Clc1ccc2oc3c(NCCCn4ccnc4)c4ccccc4nc3c2c1	40%	41.5%	66.2%	-25.9% (active)	47.2%	48.3%	32.7%	6.65% (active)	55.2%	21.9%
